BLM helicase inh: blocks DNA unwinding by human BLM helicase; P54132; 350,000 compounds, 0.2% hits; recombinant BLM DNA unwinding, fluorescence dequenching; Potency, µM (highest dose often 56.1 µM), for the others: at the top dose activity change, negative = inhibition, actives largely listed as inhibitors;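 note: plate controls were vehicle for no effect and no enzyme for full effect; nearly all actives have a fitted effect of over 35% in size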
APEX1 inh: blocks human APE1 abasic DNA cleavage; P27695; recombinant APE1, TAMRA/BHQ-2 abasic DNA cleavage fluorescence; Potency, µM (doses to about 65.8 µM), for inactives: at the top dose activity change, negative = inhibition, most hits filed as inhibitors; 350,000 compounds, 0.35% hits; AID 2517;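 note: plate controls were vehicle for no effect and reference inhibitor for full effect; nearly all actives have a fitted effect of over 55% in size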
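Incision of a quenched TAMRA/BHQ-2 THF abasic-site duplex (50 nM) by 0.75 nM APE1, after 15 min compound preincubation, measured as fluorescence increase over three 60 s reads. Values normalized to buffer, DMSO and NSC13755 control wells.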
RECQ1 inh-1: blocks DNA unwinding by human RECQ1; RECQ1 DNA unwinding, red fluorescence kinetic read; Potency, µM (series often up to 57.3 µM), for inactives: top-dose activity, negative = inhibition, hits mostly inhibitors; 240,000 compounds, 0.54% hits;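 note: plate controls were vehicle for no effect and no enzyme for full effect; nearly all actives have a fitted effect of over 30% in size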
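50 nM RECQ1T1 preincubated 15 min with compound in Tris pH 8.0 buffer with MgCl2, DTT, Tween-20 and 2.5 ug/ml poly(dI-dC); started with 200 nM TAMRA/BHQ-2 forked duplex and 2 mM ATP. Unwinding read as fluorescence (525/598 nm), two reads 2 h apart.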
JMJD2E inh: blocks human JMJD2E demethylase activity. Potency, µM (top dose mostly 57.1 µM), for the others: at the top dose activity change, negative = inhibition, actives largely listed as inhibitors. 230,000 compounds, 1.6% hits. B2RXH2. JMJD2E catalytic domain, FDH-coupled NADH fluorescence (FDH is formaldehyde dehydrogenase);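 note: 0% = wells with enzyme and -100% = buffer wells without enzyme; nearly all actives have a fitted effect of over 50% in size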
Target sequence (B2RXH2 1-337 limits assumed): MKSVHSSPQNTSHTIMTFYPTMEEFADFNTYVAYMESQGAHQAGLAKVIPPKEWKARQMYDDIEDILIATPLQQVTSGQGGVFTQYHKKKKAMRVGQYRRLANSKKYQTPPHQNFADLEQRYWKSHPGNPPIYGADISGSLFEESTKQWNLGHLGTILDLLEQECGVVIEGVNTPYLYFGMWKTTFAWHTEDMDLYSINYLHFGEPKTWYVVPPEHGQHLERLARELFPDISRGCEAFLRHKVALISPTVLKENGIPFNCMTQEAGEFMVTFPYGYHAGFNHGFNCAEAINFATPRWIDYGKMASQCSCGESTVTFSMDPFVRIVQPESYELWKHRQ
TDP1 inh: TDP1 (human) enzyme inhibition; 350,000 compounds, 0.28% hits; Potency, µM (series often up to 130 µM), without a hit: at the top dose activity change, negative = inhibition, hits mostly inhibitors; recombinant TDP1, AlphaScreen DNA substrate cleavage; Q9NUW8; note: nearly all actives have a fitted effect of over 40% in size
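Here, a 5' biotin and 3' phosphotyrosine-FITC DNA oligonucleotide reports Tdp1 activity: intact substrate bridges AlphaScreen beads, while cleavage leaves a 3' phosphate and drops signal. All incubations at room temperature.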
L3MBTL1 inh: inhibitors of human L3MBTL1; Q9Y468; Potency, µM (titrated, usually from 57.1 µM), for the others: top-dose activity, negative = inhibition, most hits filed as inhibitors; AID 485360; 230,000 compounds, 0.66% hits; AlphaScreen L3MBTL1–H3K9me1 peptide binding; note: nearly all actives have a fitted effect of over 60% in size
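L3MBTL1 (50 nM) pre-complexed 30 min with biotinylated H3(1-15)K9me1 peptide (75 nM), then compounds added for 30 min at room temperature; AlphaScreen streptavidin donor/nickel chelate acceptor beads (10 ug/mL final) read after 30 min dark incubation.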
RECQ1 inh conf: confirmation of human RECQ1 helicase inhibitors. 610 compounds, 28% hits. shares compounds with RECQ1 inh-1. RECQ1 helicase DNA unwinding, fluorescence. Potency, µM (doses to about 229 µM), for inactives: at the top dose activity change, negative = inhibition, hits mostly inhibitors; note: nearly all actives have a fitted effect of over 45% in size
RECQ1 ADP FP: displaces ADP in a fluorescence polarization counter-screen for RECQ1 hits | shares compounds with RECQ1 inh-1 | ADP fluorescence polarization displacement counterscreen | Potency, µM (doses to about 228 µM), for inactives: at the top dose activity change, negative = inhibition, usual class: inhibitors | 530 compounds, 27% hits; note: nearly all actives have a fitted effect of over 45% in size
RECQ1 inh-2: RECQ1 helicase inhibition confirmed, round 2. AID 504841. Potency, µM (highest dose often 119 µM), for the others: at the top dose activity, negative = inhibition, hits mostly inhibitors. recombinant RECQ1 DNA unwinding, red fluorescence. 1,100 compounds, 15% hits. shares compounds with RECQ1 inh-1; note: nearly all actives have a fitted effect of over 50% in size
Active calls of the source: *; i = inactive; u = inconclusive; x = no result given; ! = a repeat was not active; [ ] = dose if it differs, or a comment. The sample as a whole holds a higher share of hits than the screen did. Unless noted, calls come from the whole dose curve; as a rule, active = well fitted curve in the direction sought with a large enough effect; inconclusive = small, poorly fitted or top-dose-only effect, or another doubt; inactive = no such curve, though single readings can be large; an effect the other way counts as inactive or inconclusive. Unless noted, % is set by controls: 0 for no effect and ±100 for the full control effect; potency is the fitted concentration of half-maximal effect.

SMILES	BLM helicase inh	APEX1 inh	RECQ1 inh-1	JMJD2E inh	TDP1 inh	L3MBTL1 inh	RECQ1 inh-2	others
COc1ccccc1C1CC(=O)Oc2cc3c(cc21)OCO3 (centres undefined)	-30%[75.6 µM]	32µM*	35µM*	x	x	x	28µM*
COc1cc(/C=N/NC(=O)c2cccc([N+](=O)[O-])c2)cc(OC)c1O	-16%	14%	-11%	4%	0%	x	x
CSc1cc2c(s1)c1cnn(Cc3ccccc3F)c(=O)c1n2C	x	x	x	x	1%	x	x
CC(C)CNC(=O)COC(=O)C1c2ccccc2Oc2ccccc21	1%	-9%	x	x	x	x	x
Cc1ccc(NS(=O)(=O)c2ccc(N3CCCC3=O)cc2)cc1C	x	x	x	x	0%	x	x
COc1ccccc1-c1nnc2n1N=C(c1ccc(O)c(O)c1)CS2	-15%	u	32µM*	25µM*	-12%	-29%	u
CCOc1ccc(N2CC(NC(=O)C3CCCCC3)CC2=O)cc1 (centres undefined)	1%	x	x	x	0%	x	x
O=C(COC(=O)c1cc2c(s1)CCCC2)Nc1ccc(Cl)cn1	-2%	3%	-4%	2%	1%	-1%	x
COc1ccc(C2=Nn3c(nnc3-c3ccccc3O)SC2)c(OC)c1	-3%	-3%	-10%	x	11%	x	x
O=C1OC2(c3ccc(O)cc3Oc3cc(O)ccc32)c2ccccc21	35µM*	28µM*	32µM*	x	29%	x	79µM*
O=C(O)C(C(=O)/C=C/c1ccco1)=C1SCCS1	-14%	25µM*	u	-23%	20µM*	u	u
COc1cc(OC)cc(C(=O)Nc2ccc(S(=O)(=O)N3CCCCC3c3cccnc3)cc2)c1 (centres undefined)	-6%	x	x	x	12%	x	x
CC1CCN(S(=O)(=O)c2ccc(NC(=O)N3c4ccccc4Sc4ccccc43)cc2)CC1	-5%	1%	-13%	7%	8%	-2%	x	RECQ1 inh conf=-10%;RECQ1 ADP FP=42%
O=C(NCc1ccccn1)C1(C(F)(F)F)C/C(=C\Cc2ccccc2)CCCO1 (centres undefined)	-2%	-4%	0%	x	4%	x	x
C[C@@H]1CC[C@@]2(OC1)O[C@H]1C[C@H]3[C@@H]4CC[C@H]5C[C@@H](O)CC[C@]5(C)[C@H]4CC(=O)[C@]3(C)[C@H]1[C@@H]2C	x	-2%[21 µM]	x	x	x	x	x
CCN(CC)c1cccc(OC2=NS(=O)(=O)c3ccccc32)c1	-4%	15%	u	u	10%	-3%	-22%
CCCNc1nc(C#N)nc(Nc2ccccc2)n1	-11%	-1%	-7%	x	6%	x	x
CCOC(=O)Cc1cc(=O)n2[nH]c(C)c(-c3ccccc3)c2n1	-2%	-5%	35µM*	u	10%	4%	-19%
Cc1c(C(=O)Nc2nc3ccccc3[nH]2)oc2ccc(Br)cc12	1%	-4%	-4%	u	11%	0%	x
O=C(NCc1ccco1)c1ccc(S(=O)(=O)N2CCOCC2)cc1	-27%	32µM*	u	-8%	x	35µM*	-20%

High-throughput results as filed in PubChem BioAssay.
